# Screening results: PubChem, several laboratories
# Only some compounds are listed: those with a hit (about 3.8% of all), similar ones and a draw of the others.
# HSF1 inh: HSF1 inhibition; AID 2098; 0.77% of 300,000 active; NIH3T3-HGL HSE-luciferase, MG132-induced, luminescence 8 h; active compounds read low; activity change, negative = inhibition, % at 7.5 µM (by protocol);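 active = more than half of replicate wells show activity change below -50%, luminescence cut by over half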;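 also: luciferase reports HSF-1 transcriptional activity via heat shock element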
# HSP90 refold inh: blocks HSP90-mediated luciferase refolding in reticulocyte lysate | Rabbit reticulocyte lysate, luciferase refolding luminescence, 3 h | inhibition, % at 5.6 µM | 0.91% of 290,000 active;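 active = inhibition above the screen-wide mean plus 3 SD, computed separately per campaign, cut at about 16% in these data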;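 also: inhibitors lower the luminescence because luciferase stays unfolded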
# pCIP destab: lowers stability of the mouse p/CIP coactivator protein; F442A p/CIP-EGFP cells, EGFP fluorescence, 16 h; decrease of EGFP signal, % at 10 µM; 0.01% of 290,000 active; Q05BA5;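 active = EGFP signal decrease of at least 30% at 10 µM or well 3 SD below plate mean, unless failing retest; inactive = the rest, including hits failing retest or dose response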
# Target sequence (Q05BA5 1-1403): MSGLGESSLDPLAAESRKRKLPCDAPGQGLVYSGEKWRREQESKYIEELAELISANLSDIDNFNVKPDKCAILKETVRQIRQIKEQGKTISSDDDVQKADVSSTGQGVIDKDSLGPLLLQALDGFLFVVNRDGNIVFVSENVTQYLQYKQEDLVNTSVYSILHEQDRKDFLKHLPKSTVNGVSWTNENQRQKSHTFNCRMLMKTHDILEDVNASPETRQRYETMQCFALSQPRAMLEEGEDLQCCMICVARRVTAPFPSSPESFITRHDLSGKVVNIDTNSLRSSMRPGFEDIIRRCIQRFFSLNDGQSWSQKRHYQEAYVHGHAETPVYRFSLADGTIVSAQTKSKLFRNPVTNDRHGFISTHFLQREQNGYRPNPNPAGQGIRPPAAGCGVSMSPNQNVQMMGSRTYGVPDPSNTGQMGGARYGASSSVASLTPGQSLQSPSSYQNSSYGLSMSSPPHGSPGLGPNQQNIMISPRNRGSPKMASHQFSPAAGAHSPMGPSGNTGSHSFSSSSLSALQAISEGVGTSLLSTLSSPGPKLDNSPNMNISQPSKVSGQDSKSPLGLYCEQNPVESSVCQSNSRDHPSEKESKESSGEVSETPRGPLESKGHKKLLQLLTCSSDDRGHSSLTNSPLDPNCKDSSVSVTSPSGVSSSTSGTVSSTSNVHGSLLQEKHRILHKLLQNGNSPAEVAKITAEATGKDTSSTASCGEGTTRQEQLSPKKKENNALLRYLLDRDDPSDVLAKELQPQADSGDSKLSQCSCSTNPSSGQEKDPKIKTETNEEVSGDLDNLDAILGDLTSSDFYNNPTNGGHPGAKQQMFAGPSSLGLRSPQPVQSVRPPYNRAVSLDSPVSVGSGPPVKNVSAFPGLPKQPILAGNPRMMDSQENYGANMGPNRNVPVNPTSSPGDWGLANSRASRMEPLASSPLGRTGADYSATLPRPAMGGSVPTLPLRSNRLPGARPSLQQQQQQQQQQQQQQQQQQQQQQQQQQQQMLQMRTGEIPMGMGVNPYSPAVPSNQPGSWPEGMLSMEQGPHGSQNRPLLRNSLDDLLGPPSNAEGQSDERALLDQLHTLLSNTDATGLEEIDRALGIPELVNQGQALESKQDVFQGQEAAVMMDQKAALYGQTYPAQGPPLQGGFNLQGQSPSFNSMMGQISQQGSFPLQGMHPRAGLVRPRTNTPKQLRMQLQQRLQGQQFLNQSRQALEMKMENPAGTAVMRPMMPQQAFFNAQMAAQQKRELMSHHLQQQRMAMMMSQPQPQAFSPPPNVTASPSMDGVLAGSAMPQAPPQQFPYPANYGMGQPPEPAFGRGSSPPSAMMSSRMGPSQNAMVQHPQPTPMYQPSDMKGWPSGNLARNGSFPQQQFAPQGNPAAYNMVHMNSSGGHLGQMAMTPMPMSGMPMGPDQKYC
# NALP1 yeast inh: inhibitors of NALP1 inflammasome in yeast. 0.61% of 280,000 active. S. cerevisiae NALP1/ASC/caspase-1 growth, X-gal OD620, 72 h. inhibition, % at 10 µM; in the data active = inhibition mostly above about 24%, no sharp cut-off; inactive = mostly below about 32%
# Hsp70 activator: Hsp70 transcriptional activation, primary screen. HeLa Hsp70 promoter luciferase reporter, luminescence; scaled: vehicle 0, proteasome-inhibitor control 100%. activation, % at 10 µM. 0.04% of 200,000 active. AID 1203;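 active = activation above the mean across all tested compounds plus 3 SD, cutoff set per campaign, cut at about 5.5% in these data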
# HSF-1 act: increases HSF-1 driven luciferase reporter signal | NIH3T3-HGL HSF-1 luciferase reporter, MG132, 8 h; 100% = twice DMSO control signal | activation, % at 9 µM | 1.7% of 300,000 active | AID 504408;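 active = mean replicate activation of at least 50% with a set share of replicates each reaching 50%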
# A number is an active result; . = inactive; / = no result given.
SMILES,HSF1 inh,HSP90 refold inh,pCIP destab,NALP1 yeast inh,Hsp70 activator,HSF-1 act
CCOc1ccccc1NC(=O)Cn1c(=O)oc2cc(Cl)ccc21,.,.,.,.,/,.
CC(C)(C)n1ncc2c(=O)n(CC(=O)NCc3ccco3)cnc21,.,.,.,.,.,.
Cc1ccc(N=C2NC(=O)/C(=C/c3cccn3C)S2)cc1C,.,.,.,.,/,54.1
O=C(CN1C(=O)/C(=C\c2ccccc2Cl)Sc2ccccc21)NCCCN1CCOCC1,.,.,.,.,/,.
O=c1c2ccccc2cnn1Cc1n[nH]c(=S)n1-c1ccc(F)cc1,.,.,.,.,.,.
CCOc1cc(/C=C2/SC(=S)N(CC3CCCO3)C2=O)ccc1O (stereo not drawn),.,.,.,.,.,73
C=CCn1c(-c2ccccc2OC)n[nH]c1=S,.,.,.,.,.,.
NCCNC[C@@H]1COC2(CCCCCCCCCCC2)O1,.,.,.,.,/,.
Cc1nc(-c2ccccn2)sc1C(=O)Nc1ccc(F)cc1F,.,.,.,.,.,70
Cc1csc(NC(=O)c2ccc3ccccc3n2)n1,.,.,.,.,/,54.7
CC(=O)c1ccc(S(=O)(=O)N2CCC(c3nc4ccccc4[nH]3)CC2)cc1,.,.,.,.,/,.
C=CCNC(=S)/C(=C(/[O-])c1ccccc1Br)[n+]1ccccc1,.,.,.,.,.,.
Cc1ccc(NC(=O)c2sc(N)nc2-c2ccc([N+](=O)[O-])cc2)c(C)c1,.,.,.,.,/,63
O=C(Nc1cccc(-c2ccc(F)cc2)c1)C1CCCN(C(=O)c2cscn2)C1 (stereo not drawn),-71,.,.,.,/,.
CC(C)[C@H](NS(=O)(=O)c1ccc(Cl)cc1)C(=O)OCC(=O)NCCN1C(=O)CSC1=O,.,.,.,.,/,.
CN1CCN(Cn2cc(/C=C/C(=O)c3ccccc3)c3ccccc32)CC1,.,.,.,.,.,87
COc1c(OC(C)=O)ccc(/C=C/c2ccc3cccc(OCc4ccccc4)c3n2)c1[N+](=O)[O-],.,.,.,.,.,61
Cc1ccc(N2CC(C(=O)Nc3nnc(SCCN4CCOCC4)s3)CC2=O)cc1 (stereo not drawn),-55,.,.,.,/,.
Nc1c(C(=O)c2ccccc2)sc2nsc(SCCN3CCCC3)c12,.,.,.,.,/,118
CCn1c(SCC(=O)Nc2oc(C)c3c(C)n[nH]c(=O)c23)nc2sc(C)c(C)c2c1=O,-71.3,/,/,/,/,.
CCn1c2ccccc2c2cc(NC(=O)COC(=O)c3cc(OC)c(OC)cc3OC)ccc21,.,.,.,.,.,.
O=C(OCC(=O)N1CCN(C(=O)c2ccco2)CC1)c1sc2cc(F)ccc2c1Cl,-55,.,.,.,.,.
CCCCn1c(N)c(S(=O)(=O)c2ccc(C)cc2)c2nc3ccccc3nc21,.,.,.,.,.,.
CCCn1c(SCC(=O)Nc2nnc(CC)s2)nnc1-c1ccncc1,.,.,.,30.3,.,.
CCOc1ccccc1NC(=O)Cn1c(-c2ccc(Cl)cc2)noc1=O,-65,.,.,/,/,.
SMILES,HSF1 inh,HSP90 refold inh,pCIP destab,NALP1 yeast inh,Hsp70 activator,HSF-1 act
O=S1(=O)NC(=NCC(c2ccco2)N2CCCCC2)c2ccccc21 (stereo not drawn),.,.,.,.,/,84.7
COc1ccc(-c2cc3nc(C)n(N)c(=O)c3s2)cc1,-70,85,.,/,/,.
CCOC(=O)c1c(COc2ccccc2)oc2ccc(O)cc12,.,.,.,.,.,105
COc1ccccc1N1CCN(C(=O)c2ccc3c(c2)NC(=O)C(CSCc2ccccc2C)N3)CC1 (stereo not drawn),.,.,.,.,/,.
COc1ccc(S(=O)(=O)N2CCCCC2)cc1C(=O)N1CCCCCC1,.,.,.,.,/,.
C=CCN1c2ccccc2[C@]23C[C@@H](C(=O)OC)N(C(=O)CC(C)C)C2=NC(C(=O)OC)=C(C(=O)OC)[C@H]13,.,/,.,.,/,.
O=C(/C=C/c1ccccc1F)c1cccc([N+](=O)[O-])c1,.,.,.,.,.,.
COC(=O)c1cnn(-c2ccccc2)c1/C=N/NC(=S)Nc1ccc(Cl)cc1,.,.,.,/,/,.
COC(=O)c1ccc(C)c(NC(=O)c2ccc(Cn3cc([N+](=O)[O-])cn3)o2)c1,.,.,.,.,.,60
Cc1ccc(C)c(NC(=O)c2nnn(Cc3ccccc3)c2N)c1,.,.,.,.,.,.
O=C(COc1ccccc1)Nc1nnc(S(=O)(=O)N2CCCCC2)s1,.,.,.,.,/,.
CCC(=O)N1c2ccccc2NC2=C(C(=O)CC(C)(C)C2)C1c1ccc(O)c(OC)c1 (stereo not drawn),.,.,.,.,/,.
COc1cccc(CNC(=O)c2ccc(C3SCCS3)cc2)c1,.,.,.,.,/,.
CS(=O)(=O)c1nc(-c2ccccc2)cc(-c2ccccc2)c1C#N,.,.,.,.,.,167
C(=N\Nc1nc2ccccc2[nH]1)/c1ccc2c(c1)OCO2,.,.,.,.,.,492
O=C(Nc1ccc2c(c1)CCC2)c1cnccn1,.,.,.,.,.,.
CS(=O)(=O)N(CC(=O)NCCSC1CCCCC1)c1ccc2c(c1)OCO2,-67.3,.,.,.,.,.
COc1cccc(N2CC(NC(=O)C(=O)c3c(C)[nH]c4ccccc34)CC2=O)c1 (stereo not drawn),.,/,/,/,/,.
O=C(NCCc1ccc(Cl)cc1)c1ccc(Br)s1,.,.,.,.,/,67
C/C(=C\C(=O)Nc1cscc1C)C(=O)O,.,.,.,.,/,74
COC(=O)c1ccccc1NC(=O)NN1CCN(C)CC1,.,.,.,.,/,.
O=C(CCl)Nc1cn(-c2ccccc2)nc1-c1ccc(F)cc1,-84,.,.,.,.,.
Cc1c(N(C)S(=O)(=O)c2cc(C(=O)Nc3ccccn3)ccc2Cl)c(=O)n(-c2ccccc2)n1C,.,/,/,/,/,.
COc1ccc(O)c(C(=O)C2c3ccccc3C(=O)N2c2ccc(C)cc2)c1 (stereo not drawn),.,.,.,.,/,.
C=C1N(c2ccccc2)C(=O)OC1(C)C,.,.,.,.,.,.
Cc1nnc(SC(C)C)n(N)c1=O,.,.,.,.,.,.
CCCOc1ccc(/C=N/Nc2ccccc2[N+](=O)[O-])c(O)c1,-68.9,.,.,.,.,.
Cc1ccc(S(=O)(=O)/N=C(\c2ccccc2)N(C)S(=O)(=O)c2ccccc2)cc1,.,.,.,.,.,.
O=C(Nc1ccc(S(=O)(=O)N2CCCCCC2)cc1)c1[nH]ncc1[N+](=O)[O-],.,.,.,.,/,107
CCN(CC)S(=O)(=O)c1ccc2[nH]cc(C(=O)NCCCN3CCCCC3)c(=O)c2c1,.,.,.,.,.,.
